Source: PubChem BioAssay (Tox21)
Results filed as inconclusive are left out. The source made the active and inactive calls. Unless noted, the call rests on the fitted dose curve.

Assays:
[1] = Nuclear factor erythroid 2-related factor 2/antioxidant responsive element (Nrf2/ARE) small molecule agonists: qHTS cell viability counter screen in human keratinocytes (AID 1919968; active means well fitted curve in the direction sought with a large enough effect in the repeat runs; an effect the other way counts as inactive or inconclusive; further: nearly all actives have a fitted effect of over 55% in size; further: potency means the concentration at half of the fitted maximal effect)
In short: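 Cells of the KeratinoSens line were plated at 1,500 per well and left for 5 h before compound transfer from DMSO stocks. After a 23 h incubation (37 C, 5% CO2), CellTiter-Fluor was added. Signal was taken as fluorescence intensity 1 h later.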

[2] = target: Gonadotropin-releasing hormone receptor (Homo sapiens) (UniProt P30968); assay: Human gonadotropin-releasing hormone receptor (GnRHR) small molecule agonists, calcium flux assay in GnRHR-HEK293 cells (AID 1920063); further: nearly all actives have a fitted effect of over 35% in size
Sequence of Gonadotropin-releasing hormone receptor (Homo sapiens) (P30968 whole entry, looked up): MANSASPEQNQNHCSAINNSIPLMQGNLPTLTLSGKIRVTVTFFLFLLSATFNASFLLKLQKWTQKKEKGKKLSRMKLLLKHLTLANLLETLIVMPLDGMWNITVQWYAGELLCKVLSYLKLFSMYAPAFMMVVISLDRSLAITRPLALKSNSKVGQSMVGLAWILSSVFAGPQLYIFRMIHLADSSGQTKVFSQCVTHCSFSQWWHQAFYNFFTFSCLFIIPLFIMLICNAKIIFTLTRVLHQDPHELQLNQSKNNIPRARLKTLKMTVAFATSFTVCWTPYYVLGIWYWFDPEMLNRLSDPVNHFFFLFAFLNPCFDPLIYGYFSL
In short: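 Compounds dissolved in DMSO are pin-transferred onto dye-loaded GnRHR-HEK293 cells, which were seeded 18 h before at 37 C/5% CO2. Calcium signal is read as fluorescence intensity at 1 s intervals for 3 min.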

[3] = target: KiSS-1 receptor (Homo sapiens) (UniProt Q969F8); assay: Human kisspeptin (KISS1R) small molecule agonists, calcium flux assay in KISS1R-HEK293 cells (AID 1920064; active means well fitted curve in the direction sought with a large enough effect in the repeat runs; an effect the other way counts as inactive or inconclusive)
Sequence of KiSS-1 receptor (Homo sapiens) (Q969F8 whole entry, looked up): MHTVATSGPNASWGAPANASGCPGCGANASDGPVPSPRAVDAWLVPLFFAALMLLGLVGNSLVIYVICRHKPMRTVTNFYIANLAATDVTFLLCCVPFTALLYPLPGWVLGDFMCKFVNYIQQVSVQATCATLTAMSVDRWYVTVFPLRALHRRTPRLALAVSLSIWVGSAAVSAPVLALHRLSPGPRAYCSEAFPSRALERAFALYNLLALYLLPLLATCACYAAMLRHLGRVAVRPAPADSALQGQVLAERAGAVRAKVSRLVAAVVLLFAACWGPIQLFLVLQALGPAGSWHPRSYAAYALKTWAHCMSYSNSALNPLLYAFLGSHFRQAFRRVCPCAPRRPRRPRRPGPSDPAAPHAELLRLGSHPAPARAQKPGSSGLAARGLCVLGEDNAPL
In short: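 Cell line: HEK293, stable human KISS1R. Dye loading 1 h at 37 C after 18 h culture. Read: kinetic fluorescence, 480/540 nm, 3 min at 1 s intervals.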

[4] = G protein-coupled receptor (GPCR) small molecule agonists, calcium flux assay: HEK293 wild type cell line counter screen (AID 1920065)
In short: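 Tox21 10K compounds, 15 concentrations each in triplicate, pin-transferred in DMSO onto dye-loaded cells; kinetic read at 480/540 nm for 3 min, 1 s intervals.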

[5] = p53 small molecule agonists, cell-based qHTS assay with human liver microsomes (AID 1963577);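 further: p53 response element beta-lactamase reporter cells with liver microsomes plus NADPH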
In short: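 Steps: plate p53RE-bla cells, incubate 5 h at 37 C; add compound in DMSO; add microsomes (0.5 mg/mL final) and NADPH (0.5 mg/mL final); incubate 16 h at 37 C; add LiveBLAzer, 2 h RT; read fluorescence.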

[6] = p53 small molecule agonists, cell-based qHTS assay with rat liver microsomes (AID 1963578)
In short: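 Metabolic activation is supplied by rat liver microsomes with NADPH (each 0.5 mg/mL final). p53RE-bla cells incubate with compound 16 h at 37 C; reporter activity is measured by LiveBLAzer fluorescence.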

[7] = p53 small molecule agonists, cell-based qHTS assay with human liver microsomes: qHTS cell viability counter screen (AID 1963579); further: nearly all actives have a fitted effect of over 45% in size
In short: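 After the 460/530 nm beta-lactamase read, CellTiter-Glo was added to the same wells and luminescence measured after 30 min at room temperature, giving viability of p53RE-bla cells treated 16 h with compounds plus microsomes and NADPH.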

[8] = p53 small molecule agonists, cell-based qHTS assay with rat liver microsomes: qHTS cell viability counter screen (AID 1963580); further: nearly all actives have a fitted effect of over 45% in size
In short: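 After the beta-lactamase ratio was read, CellTiter-Glo was added to the same wells and luminescence measured at 30 min; cells had been treated 16 h at 37 C with compounds, rat liver microsomes and NADPH (0.5 mg/mL final each).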

[9] = p53 small molecule agonists, cell-based qHTS assay: qHTS cell viability counter screen (AID 1963581); further: nearly all actives have a fitted effect of over 45% in size
In short: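 ATP content measured by luminescence in HCT-116 p53RE-bla cells treated 16 h at 37 C, same wells as the reporter screen.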

[10] = p53 small molecule agonists, cell-based qHTS assay (AID 1963582; active means well fitted activation curve with a large enough effect in the signal ratio in the repeat runs, not every such curve was filed as active; the % refers to the signal ratio)
In short: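 16 h compound exposure (37 C) of p53 response element–bla cells, preceded by 5 h recovery at 37 C/5% CO2; read-out via LiveBLAzer B/G FRET substrate, 2 h RT, fluorescence intensity.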

[11] = target: 5-hydroxytryptamine receptor 2A (Homo sapiens) (UniProt P28223); assay: 5-hydroxytryptamine receptor 2A (HTR2A) small molecule antagonists, cell-based qHTS assay (AID 1963586); further: nearly all actives have a fitted effect of over 45% in size; further: potency means the concentration at half of the fitted maximal effect
Sequence of 5-hydroxytryptamine receptor 2A (Homo sapiens) (P28223 whole entry, looked up): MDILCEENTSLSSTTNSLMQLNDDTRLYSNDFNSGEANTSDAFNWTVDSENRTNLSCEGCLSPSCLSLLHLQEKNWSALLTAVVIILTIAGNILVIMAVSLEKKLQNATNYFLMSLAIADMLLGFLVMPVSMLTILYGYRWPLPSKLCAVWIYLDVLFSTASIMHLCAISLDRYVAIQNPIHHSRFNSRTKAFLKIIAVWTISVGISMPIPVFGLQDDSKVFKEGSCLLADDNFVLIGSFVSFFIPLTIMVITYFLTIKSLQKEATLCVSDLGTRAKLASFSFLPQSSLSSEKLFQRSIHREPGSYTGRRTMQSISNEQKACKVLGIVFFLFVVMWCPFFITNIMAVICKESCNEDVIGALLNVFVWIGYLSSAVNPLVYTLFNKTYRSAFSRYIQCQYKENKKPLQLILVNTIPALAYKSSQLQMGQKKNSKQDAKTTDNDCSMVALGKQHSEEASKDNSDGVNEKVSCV
In short: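 CHO cells stably expressing human HTR2A were plated for 18 h at 37 C, then loaded with calcium dye for 1 h. Compounds were preincubated 5 min at room temperature before DOI (4 nM solution) was added. Kinetic fluorescence was read for 3 min.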

[12] = target: 5-hydroxytryptamine receptor 2A (Homo sapiens) (UniProt P28223); assay: 5-hydroxytryptamine receptor 2A (HTR2A) small molecule agonists, cell-based qHTS assay (AID 1963587); further: nearly all actives have a fitted effect of over 30% in size
In short: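 CHO cells stably expressing human HTR2A, plated 18 h, loaded with calcium dye 1 h at 37 C. Agonist mode: compounds added and intracellular calcium fluorescence recorded kinetically for 2 min at 1 sec intervals.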

[13] = target: Muscarinic acetylcholine receptor M1 (Homo sapiens) (UniProt P11229); assay: Cholinergic receptor muscarinic 1 (CHRM1) small molecule antagonists, cell-based qHTS assay (AID 1963588); further: nearly all actives have a fitted effect of over 40% in size; further: potency means the concentration at half of the fitted maximal effect
Sequence of Muscarinic acetylcholine receptor M1 (Homo sapiens) (P11229 whole entry, looked up): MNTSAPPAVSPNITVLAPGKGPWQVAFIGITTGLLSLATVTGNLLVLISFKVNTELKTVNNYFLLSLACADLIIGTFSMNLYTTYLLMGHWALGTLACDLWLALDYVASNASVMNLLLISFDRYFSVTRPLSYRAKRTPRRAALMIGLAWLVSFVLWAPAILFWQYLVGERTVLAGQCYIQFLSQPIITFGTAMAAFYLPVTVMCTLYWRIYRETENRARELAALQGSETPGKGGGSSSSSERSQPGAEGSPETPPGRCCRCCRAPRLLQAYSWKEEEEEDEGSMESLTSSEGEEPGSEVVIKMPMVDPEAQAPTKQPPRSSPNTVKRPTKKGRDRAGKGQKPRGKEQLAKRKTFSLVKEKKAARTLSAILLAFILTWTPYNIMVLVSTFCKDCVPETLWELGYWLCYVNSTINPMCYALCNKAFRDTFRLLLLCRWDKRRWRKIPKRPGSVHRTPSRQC
In short: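 Compounds were tested at 15 concentrations in three independent runs. Dye-loaded CHRM1-CHO cells were exposed 5 min at room temperature before stimulation by acetylcholine added at 50nM. Intracellular calcium was read kinetically on FDSS for 3 min.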

[14] = target: Muscarinic acetylcholine receptor M1 (Homo sapiens) (UniProt P11229); assay: Cholinergic receptor muscarinic 1 (CHRM1) small molecule agonists, cell-based qHTS assay (AID 1963589); further: nearly all actives have a fitted effect of over 35% in size
In short: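 Homogeneous fluorescence calcium flux, agonist mode. Human M1-expressing CHO cells; compound dosed at 15 concentrations, three independent runs; signal sampled every 1 sec.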

[15] = cAMP Responsive Elements (CRE) small molecule antagonists, cell-based qHTS assay (AID 1963591; active means well fitted inhibition curve with a large enough effect in the signal ratio in the repeat runs, not every such curve was filed as active; the % refers to the signal ratio)
In short: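 First, CRE-bla HEK293T cells settled 18 h at 37 C. Next, compound and 0.25 uM final NKH477 were applied for 3 h. Last, LiveBLAzer B/G substrate was loaded for 2 h at room temperature.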

[16] = target: Beta-2 adrenergic receptor (Homo sapiens) (UniProt P07550); assay: Adrenergic beta2 receptor (ADRB2) small molecule antagonists, cell-based qHTS assay (AID 1963592); further: series mostly up to about 92 µM; nearly all actives have a fitted effect of over 50% in size
Sequence of Beta-2 adrenergic receptor (Homo sapiens) (P07550 whole entry, looked up): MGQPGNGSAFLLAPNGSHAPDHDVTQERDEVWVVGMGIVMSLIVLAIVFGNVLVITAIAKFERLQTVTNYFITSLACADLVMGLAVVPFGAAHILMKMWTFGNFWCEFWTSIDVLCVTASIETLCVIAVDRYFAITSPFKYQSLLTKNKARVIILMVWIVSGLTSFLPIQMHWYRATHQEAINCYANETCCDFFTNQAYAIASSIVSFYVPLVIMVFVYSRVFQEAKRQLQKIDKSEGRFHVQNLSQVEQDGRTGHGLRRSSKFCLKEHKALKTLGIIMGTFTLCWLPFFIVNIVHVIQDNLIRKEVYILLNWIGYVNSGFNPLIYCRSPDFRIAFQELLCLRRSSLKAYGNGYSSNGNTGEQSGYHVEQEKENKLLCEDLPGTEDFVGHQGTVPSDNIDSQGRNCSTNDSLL
In short: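 Assay format: CHO-ADRB2 cells, 18-20hr seeding at 37C/5% CO2, then compound plus 1nM isoproterenol agonist mix for 0.5hr RT. Homogeneous time-resolved fluorescence cAMP detection after 1hr, expressed as 665/615 nm ratio.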

[17] = target: Beta-2 adrenergic receptor (Homo sapiens) (UniProt P07550); assay: Adrenergic beta2 receptor (ADRB2) small molecule agonists, cell-based qHTS assay (AID 1963593);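 further: CHO cells stably overexpressing human ADRB2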
In short: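 CHO cells stably over-expressing ADRB2 were plated overnight at 37C, then dosed with compounds plus a stimulation mix containing 100uM IBMX and 25uM Ro-20-1724 for 0.5hr at room temperature. cAMP was measured by HTRF competition, 1hr.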

[18] = target: D(2) dopamine receptor (Homo sapiens) (UniProt P14416); assay: Dopamine D2 receptor (DRD2) small molecule agonists, cell-based qHTS assay (AID 1963594); further: nearly all actives have a fitted effect of over 35% in size
Sequence of D(2) dopamine receptor (Homo sapiens) (P14416 whole entry, looked up): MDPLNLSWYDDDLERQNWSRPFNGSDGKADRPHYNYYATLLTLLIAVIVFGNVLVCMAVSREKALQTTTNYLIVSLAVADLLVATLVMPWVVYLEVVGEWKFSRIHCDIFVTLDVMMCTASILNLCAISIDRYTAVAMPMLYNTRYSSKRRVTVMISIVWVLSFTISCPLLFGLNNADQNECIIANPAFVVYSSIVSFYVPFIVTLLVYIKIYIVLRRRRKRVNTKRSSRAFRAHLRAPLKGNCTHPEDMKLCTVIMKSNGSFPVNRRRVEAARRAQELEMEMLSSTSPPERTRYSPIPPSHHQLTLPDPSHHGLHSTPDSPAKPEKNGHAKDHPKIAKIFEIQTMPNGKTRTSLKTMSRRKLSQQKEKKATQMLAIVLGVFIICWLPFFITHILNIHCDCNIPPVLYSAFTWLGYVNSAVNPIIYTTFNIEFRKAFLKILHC
In short: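 HEK293 cells stably expressing human DRD2, pre-treated with PDE inhibitor Ro20-1724 (0.1 mM final) and compound 10 min at room temperature, then stimulated with NKH477 (200nM […]) for 30 min. cAMP read by HTRF (665/620 nm).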

[19] = target: D(2) dopamine receptor (Homo sapiens) (UniProt P14416); assay: Dopamine D2 receptor (DRD2) small molecule antagonists, cell-based qHTS assay (AID 1963595; active means well fitted inhibition curve with a large enough effect in the signal ratio in the repeat runs, with a control signal flat; the % refers to the signal ratio)
In short: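 DRD2-HEK293; 0.1 mM Ro20-1724; cpd 10 min RT; NKH477 200 nM + quinpirole 12 nM, 30 min RT; HTRF cAMP (cAMP-d2/anti-cAMP cryptate), 665/620 nm ratio after 1 h.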

[20] = cAMP Responsive Elements (CRE) small molecule agonists, cell-based qHTS assay (AID 1963590)
In short: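 HEK 293T cells stably bearing CRE-bla were plated at 2,000 cells per well and rested 18 h. Compounds, positive controls or DMSO were added for 3 h at 37 C. LiveBLAzer B/G substrate was then loaded for 2 h at room temperature.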

Measured: Potency

COC(C)CCO (configuration not stated)
inactive: [1] | [2] | [3] | [4] | [5] | [6] | [7] | [8] | [9] | [10] | [11] | [12] | [13] | [14] | [15] | [16] | [17] | [18] | [19]

O=C(Cl)c1cc(C(=O)Cl)cc(C(=O)Cl)c1
inactive: [1] | [2] | [3] | [4] | [5] | [6] | [7] | [8] | [9] | [10] | [11] | [12] | [13] | [14] | [20] | [16] | [18]

CC(=O)OCC(C)OC(C)=O (configuration not stated)
inactive: [1] | [2] | [3] | [4] | [5] | [6] | [7] | [8] | [9] | [10] | [11] | [12] | [13] | [14] | [20] | [16] | [18] | [19]

CC(C)(c1ccc(Oc2ccc(N)cc2)cc1)c1ccc(Oc2ccc(N)cc2)cc1
inactive: [2] | [3] | [4] | [5] | [6] | [7] | [8] | [9] | [10] | [11] | [12] | [13] | [14] | [20] | [15] | [16] | [18] | [19]
active: [1] 38.6 µM

C#CCN(C)CCCOc1ccc(Cl)cc1Cl
inactive: [1] | [2] | [3] | [4] | [5] | [6] | [7] | [8] | [9] | [10] | [12] | [14] | [20] | [15] | [16] | [17]
active: [11] 16.3 µM

CCCCCCCCCCCCSC#N
inactive: [1] | [2] | [3] | [4] | [5] | [6] | [7] | [8] | [9] | [10] | [11] | [12] | [13] | [14] | [20] | [16] | [19]

O=C1CCCC(=O)O1
inactive: [1] | [2] | [3] | [4] | [5] | [6] | [7] | [8] | [9] | [10] | [11] | [12] | [13] | [14] | [20] | [16] | [18] | [19]

O=Cc1ccc(O)c(O)c1O
inactive: [1] | [2] | [3] | [4] | [5] | [6] | [7] | [8] | [9] | [10] | [11] | [12] | [13] | [14] | [15] | [16] | [18] | [19]

CC(C)NC(=O)c1ccc(C=O)cc1
inactive: [1] | [2] | [3] | [4] | [5] | [6] | [7] | [8] | [9] | [10] | [11] | [12] | [13] | [14] | [20] | [16] | [18] | [19]

C=CC(=O)OCCOc1ccccc1
inactive: [1] | [2] | [3] | [4] | [5] | [6] | [7] | [8] | [9] | [10] | [11] | [12] | [13] | [14] | [16] | [18]

CCC(C)O (configuration not stated)
inactive: [1] | [2] | [3] | [4] | [5] | [6] | [7] | [8] | [9] | [10] | [11] | [12] | [13] | [20] | [16] | [17] | [18] | [19]

Cc1cccc(OCCOc2cccc(C)c2)c1
inactive: [1] | [2] | [3] | [4] | [5] | [6] | [7] | [8] | [9] | [10] | [11] | [12] | [13] | [14] | [20] | [16] | [18] | [19]

Nc1cccc([N+](=O)[O-])c1
active: [13] 130 nM
inactive: [1] | [2] | [3] | [4] | [5] | [6] | [7] | [8] | [9] | [10] | [11] | [12] | [20] | [15] | [16] | [17] | [19]

O=[N+]([O-])c1cccc(C(F)(F)F)c1
inactive: [1] | [2] | [3] | [4] | [5] | [6] | [7] | [8] | [9] | [10] | [11] | [12] | [13] | [14] | [20] | [16] | [18] | [19]

O=C(CS)OCCOC(=O)CS
inactive: [1] | [2] | [3] | [4] | [5] | [6] | [7] | [8] | [9] | [10] | [11] | [12] | [13] | [20] | [16] | [17] | [18] | [19]
